Reference: PubChem BioAssay AID1159580 (chemical genetic matrix, 2015)
Values joined by “and” are separate entries in the source; they are usually repeats but may differ in a detail not shown here. Equal entries are not always repeated. The whole screen tested about 5,500 compounds, of which about 2,000 (36%) were called active. Another 18% or so got no clear call; they are omitted. Cut-off read from the data, not from the text of the source: active = normalized growth mostly below about 0.91 (no sharp cut-off); inconclusive = no clear call, values can overlap the other calls; inactive = mostly above about 0.92. This is one part of the list.

Assay: chemical genetic growth profiling, strain panel (AID 1159580);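 note: tested at 20 µM; growth read once vehicle control cultures reached saturation at 30 °C; 1 = growth at the plate median or of vehicle wells; lower values mean less growth of the strain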
Conditions: S. cerevisiae deletion strains, growth OD

Measured: normalized growth

CCOC(=O)C1C(C=C(C)C)C1(C)C (stereo unspecified)
inactive: locus YAL013W, strain DEP1, active compounds read low 0.998 | locus YAL021C, strain ccr4, active compounds read low 0.989 | locus YAL026C, strain drs2, active compounds read low 1.01 | locus YAL030W, strain snc1, active compounds read low 1 | locus YBL061C, strain skt5, active compounds read low 1.01 | locus YBR009C, strain hhf1, active compounds read low 0.998 | locus YBR021W, strain FUR4, active compounds read low 0.979 | locus YBR023C, strain chs3, active compounds read low 1 | locus YBR171W, strain sec66, active compounds read low 1 | locus YBR229C, strain ROT2, active compounds read low 1 | locus YBR231C, strain swc5, active compounds read low 0.995 | locus YBR279W, strain paf1, active compounds read low 1 | locus YCL011C, strain gbp2, active compounds read low 0.992 | locus YCL016C, strain dcc1, active compounds read low 1.01 | locus YCL029C, strain bik1, active compounds read low 1.02 | locus YCL061C, strain MRC1, active compounds read low 0.996 | locus YCL069W, strain vba3, active compounds read low 1 | locus YCR088W, strain abp1, active compounds read low 1 | locus YDL005C, strain med2, active compounds read low 0.991 | locus YDL035C, strain GPR1, active compounds read low 1.01 | locus YDL040C, strain nat1, active compounds read low 1.02 | locus YDL074C, strain BRE1, active compounds read low 1.03 | locus YDL101C, strain DUN1, active compounds read low 1 | locus YDL185W, strain tfp1, active compounds read low 1.02 | locus YDL192W, strain arf1, active compounds read low 1 | locus YDR001C, strain nth1, active compounds read low 1 | locus YDR069C, strain doa4, active compounds read low 1 | locus YDR101C, strain arx1, active compounds read low 1.01 | locus YDR137W, strain rgp1, active compounds read low 1.01 | locus YDR159W, strain sac3, active compounds read low 0.939 | locus YDR162C, strain NBP2, active compounds read low 1.01 | locus YDR195W, strain ref2 0.99 | locus YDR297W, strain sur2, active compounds read low 0.991 | locus YDR318W, strain mcm21, active compounds read low 1.01 | locus YDR334W, strain swr1, active compounds read low 1.01 | locus YDR335W, strain msn5, active compounds read low 1 | locus YDR388W, active compounds read low 1.01 | locus YDR392W, strain spt3, active compounds read low 0.876 | locus YDR502C, strain sam2, active compounds read low 1.01 | locus YEL003W, strain gim4, active compounds read low 1.02 | locus YEL037C, strain rad23, active compounds read low 1 | locus YEL061C, strain CIN8 (second series), active compounds read low 1.01 | locus YEL061C, strain CIN8, active compounds read low 1 | locus YER015W, strain faa2, active compounds read low 1 | locus YER016W, strain bim1, active compounds read low 0.978 | locus YER110C, active compounds read low 1.02 | locus YER111C, strain swi4, active compounds read low 0.997 | locus YER155C, strain BEM2 (second series), active compounds read low 0.981 | locus YER155C, strain BEM2, active compounds read low 1 | locus YER167W, strain BCK2, active compounds read low 0.998 | locus YFR010W, strain ubp6, active compounds read low 1 | locus YGL078C, strain dbp3, active compounds read low 1 | locus YGL086W, strain mad1, active compounds read low 1.01 | locus YGL167C, strain pmr1, active compounds read low 1 | locus YGL173C, strain kem1, active compounds read low 1 | locus YGL227W, strain vid30, active compounds read low 1 | locus YGL240W, strain doc1, active compounds read low 0.97 | locus YGL248W, strain PDE1, active compounds read low 1.01 | locus YGL253W, strain hxk2, active compounds read low 1.02 | locus YGR078C, strain PAC10, active compounds read low 1.01 | locus YGR135W, strain pre9, active compounds read low 0.993 | locus YGR252W, strain gcn5, active compounds read low 0.982 | locus YHR013C, strain ard1, active compounds read low 1 | locus YHR027C, strain rpn1, active compounds read low 1 | locus YHR030C, strain SLT2, active compounds read low 1 and 1.04 | locus YHR079C, strain IRE1 (second series), active compounds read low 1 | locus YHR079C, strain IRE1, active compounds read low 1.04 | locus YHR094C, strain hxt1, active compounds read low 1.01 | locus YHR129C, strain ARP1, active compounds read low 1 | locus YHR142W, strain chs7, active compounds read low 1.01 | locus YHR200W, strain rpn10, active compounds read low 1.02 | locus YIL066C, strain RNR3, active compounds read low 0.996 | locus YIL073C, strain SPO22, active compounds read low 1.06 | locus YIL125W, strain kgd1, active compounds read low 1.01 | locus YIR030C, strain dcg1, active compounds read low 1.01 | locus YJL092W, strain hpr5, active compounds read low 1 | locus YJL095W, strain BCK1 (second series), active compounds read low 1.02 | locus YJL095W, strain BCK1, active compounds read low 1 and 1.02 | locus YJL115W, strain asf1, active compounds read low 0.999 | locus YJL129C, strain trk1, active compounds read low 0.984 | locus YJL134W, strain LCB3, active compounds read low 1 | locus YJL154C, strain vps35, active compounds read low 1 | locus YJL164C, strain tpk1, active compounds read low 0.989 | locus YJL166W, strain qcr8, active compounds read low 0.996 | locus YJL168C, strain set2, active compounds read low 1.01 | locus YJL187C, strain SWE1 (second series), active compounds read low 1 | locus YJR043C, strain POL32, active compounds read low 0.988 | locus YJR066W, strain TOR1, active compounds read low 0.991 | locus YKL009W, strain mrt4, active compounds read low 1.06 | locus YKL068W, active compounds read low 1.01 | locus YKL085W, strain MDH1 (second series), active compounds read low 1.01 | locus YKL085W, strain MDH1, active compounds read low 1.01 | locus YKL160W, strain elf1, active compounds read low 1.01 | locus YKL190W, strain CNB1, active compounds read low 0.983 | locus YKR001C, strain vps1, active compounds read low 1.04 | locus YKR026C, strain gcn3, active compounds read low 1 | locus YKR091W, strain srl3, active compounds read low 0.997 | locus YLL001W, strain dnm1, active compounds read low 0.978 | locus YLL026W, active compounds read low 1.01 | locus YLL041C, strain sdh2, active compounds read low 1.01 | locus YLR027C, strain aat2, active compounds read low 0.982 | locus YLR039C, strain RIC1, active compounds read low 1.01 | locus YLR058C, strain SHM2, active compounds read low 1 | locus YLR102C, strain apc9, active compounds read low 1.01 | locus YLR113W, strain HOG1, active compounds read low 1.04 | locus YLR221C, strain rsa3, active compounds read low 1.01 | locus YLR258W, strain gsy2, active compounds read low 1.01 | locus YLR262C, strain YPT6 (second series), active compounds read low 1.01 | locus YLR262C, strain YPT6, active compounds read low 1.02 | locus YLR268W, strain sec22, active compounds read low 1.03 | locus YLR320W, strain mms22, active compounds read low 0.976 | locus YLR330W, strain CHS5, active compounds read low 1.03 | locus YLR342W, strain FKS1 (second series), active compounds read low 0.98 | locus YLR342W, strain FKS1, active compounds read low 1 | locus YLR357W, strain rsc2, active compounds read low 0.925 | locus YLR370C, strain arc18, active compounds read low 1.02 | locus YLR371W, strain rom2, active compounds read low 1.01 | locus YLR384C, strain iki3, active compounds read low 0.995 | locus YLR418C, strain cdc73, active compounds read low 1.02 | locus YML016C, strain PPZ1, active compounds read low 1.01 | locus YML032C, strain rad52, active compounds read low 1 | locus YML120C, strain ndi1, active compounds read low 0.994 | locus YML124C, strain tub3, active compounds read low 1 | locus YMR058W, strain fet3, active compounds read low 1 | locus YMR078C, strain ctf18, active compounds read low 1 | locus YMR125W, strain sto1, active compounds read low 0.983 | locus YMR129W, active compounds read low 1 | locus YMR205C, strain PFK2, active compounds read low 0.995 | locus YMR223W, strain ubp8, active compounds read low 0.992 | locus YMR231W, strain pep5, active compounds read low 0.999 | locus YMR307W, strain GAS1, active compounds read low 1.02 | locus YNL067W, strain RPL9B, active compounds read low 1 | locus YNL071W, strain lat1, active compounds read low 1.01 | locus YNL183C, strain NPR1, active compounds read low 0.981 | locus YNL209W, strain ssb2, active compounds read low 0.99 | locus YNL233W, strain BNI4, active compounds read low 1 | locus YNL248C, strain rpa49, active compounds read low 0.95 | locus YNL250W, strain rad50, active compounds read low 1.02 | locus YNL271C, strain bni1, active compounds read low 1.02 | locus YNL298W, strain CLA4, active compounds read low 1.01 | locus YNL307C, strain MCK1, active compounds read low 1.02 | locus YNL322C, strain KRE1 (second series), active compounds read low 0.969 | locus YNR049C, strain mso1, active compounds read low 1 | locus YNR052C, strain pop2, active compounds read low 1.01 | locus YOL012C, strain htz1 0.867 | locus YOL147C, strain pex11, active compounds read low 1.01 | locus YOR001W, strain rrp6, active compounds read low 0.981 | locus YOR061W, strain CKA2, active compounds read low 1 | locus YOR069W, strain VPS5, active compounds read low 1 | locus YOR070C, strain gyp1, active compounds read low 0.996 | locus YOR080W, strain dia2, active compounds read low 0.991 | locus YOR083W, strain WHI5, active compounds read low 0.937 | locus YOR106W, strain vam3, active compounds read low 1 | locus YOR136W, strain idh2, active compounds read low 1.02 | locus YOR144C, strain elg1, active compounds read low 1.01 | locus YOR184W, strain ser1, active compounds read low 1.01 | locus YOR231W, strain MKK1, active compounds read low 1.03 | locus YOR265W, strain rbl2, active compounds read low 1.01 | locus YOR270C, strain vph1, active compounds read low 1.03 | locus YOR290C, strain snf2, active compounds read low 1.01 | locus YOR316C, strain cot1, active compounds read low 1.01 | locus YPL051W, strain arl3, active compounds read low 1 | locus YPL078C, strain atp4, active compounds read low 0.991 | locus YPL106C, strain sse1, active compounds read low 0.963 | locus YPL240C, strain hsp82, active compounds read low 0.998 | locus YPL256C, strain CLN2, active compounds read low 1.02 | locus YPR119W, strain clb2, active compounds read low 1.01 | locus YPR141C, strain kar3, active compounds read low 1.01 | locus YPR163C, strain tif3, active compounds read low 1.01 | locus YPR167C, strain met16, active compounds read low 1.03 | strain wtn01, active compounds read low 1.02
